# Measurements from ChEMBL document CHEMBL3988442, “University of Dundee, Small-Polar-MMV Screening Library” (2021).
# Values joined by “and” are separate entries in the source; they are usually repeats but may differ in a detail not shown here. Equal values may be shown once. Out of some 34,000 compounds screened, about 290 (0.85%) showed an effect of 50% or more. The entries come from a sample that favours strong results as a whole.
# Tested on: Plasmodium falciparum
# Assay: Plasmodium falciparum sporozoite viability assay
# Format: functional, organism-based
# Design: scale not given: in the data most compounds retested in dose-response had high values
Structure (SMILES),Percent Effect [%],Percent Effect (10 mM as filed; unlikely as a test dose)
CN(C)C(=O)c1cnc(-c2ccc3c(c2)OCO3)s1,–,-22.33% and -36.75%
CN(C)C(=O)CN1CCCCC1c1nc(N)ncc1-c1ccc(Cl)cc1 (stereo unspecified),-1.537,–
Cn1cnc2c1CCN(Cc1csc(-c3ccc(F)cc3)n1)C2,–,-9.047% and 9.476% and -2.391%
COc1ccnc(N2CCN(CC(=O)N3CCOC(C)C3)CC2)n1 (stereo unspecified),-0.9874,–
Cc1ncccc1NC(=O)[C@@H]1CCO[C@@H]2CCN(c3ccncn3)C[C@H]21,1.798,–
CCc1n[nH]c(C(=O)NCCn2nccc2C)c1C,–,28.41% and 66.23% and 77.05%
CC(=O)Nc1nc(C(=O)NCc2ccc(N3CCOC(C)C3)nc2)cs1 (stereo unspecified),13.32,–
Cc1ccnc(NC(=O)c2ccc(-n3ncc(C#N)c3N)cc2)c1,11.53,–
O=C(CO)N1CCC(CCc2ccnc(Nc3cnccn3)c2)CC1,-3.121,–
CC(=O)N1CC[C@H]2OCC[C@@]2(C(=O)NCCc2ccccn2)C1.O=C(O)C(F)(F)F,-10.77,–
Cc1sc2c(C3CCNCC3)nc(Nc3cccc(F)c3)n2c1C.Cl,–,63.64% and 42.54% and 49.37%
O=C1CCCN1CCCC(=O)N1CCCC(c2ccn[nH]2)C1 (stereo unspecified),5.64,–
O=C(NCCc1ccccc1)c1cccc(S(=O)(=O)NC2CCOC2)c1 (stereo unspecified),-7.302,–
Cc1n[nH]c(C2CN(C(=O)c3cc4c(s3)CCCC4)CCO2)n1 (stereo unspecified),–,11.47% and -8.902% and 7.352%
CCc1noc(CN(Cc2ccc3c(c2)OCO3)C2CCCC2)n1,–,55.13% and 62.45% and 59.26%
CSc1ccc(CNC2CCCc3c2cnn3C)cc1.Cl (stereo unspecified),2.328,–
O=C(NCc1ccc2c(c1)OCO2)[C@H]1C=CCN1c1ncccn1,-8.12,–
CN(C)c1ccc(NC(=O)N2CCCCCC2c2ccncc2)cn1 (stereo unspecified),–,-8.99% and -20.34% and -20.82%
COc1cc(CCC(=O)N2CCC(c3cc4ncc(C)nc4[nH]3)C2)on1 (stereo unspecified),3.144,–
COCCN1CCN(C(C)C(=O)Nc2ccnn2C(C)C)CC1 (stereo unspecified),-4.51,–
O=C1CCCN1CC1CCCCN1C(=O)Nc1cccnc1 (stereo unspecified),7.898,–

Structure (SMILES),Percent Effect [%],Percent Effect (10 mM as filed; unlikely as a test dose)
CN1CCCc2cc(CNC(=O)c3cc[n+]([O-])cc3)ccc21,8.46,–
O=C(Nc1ccccc1)N1CCc2nc(C(=O)N3CCCC3)sc2CC1,–,42.14% and 56.3% and 42.63%
Cc1cc(NC(=O)c2ccc(CN3CC[C@H](O)C3)cc2)ccc1F,–,96.75% and 98.24%
c1cc(C2CCN(c3cnccn3)CC2)ccn1,11.86,–
CSc1ccc(-c2nc(CN3CCC(NC(C)=O)C3)c(C)o2)cc1 (stereo unspecified),–,76.12% and 85.32% and 90.74%
COCC1CC2(CCN(c3cccc(C)n3)CC2)CN1c1ncccn1.O=C(O)C(F)(F)F (stereo unspecified),-2.7,–
O=S(=O)(C1CC1)N1CCC2(COCc3cnc(-c4cccnc4)nc32)C1 (stereo unspecified),9.968,–
CCc1nc(CN2CCCC(N(C)Cc3cnn(C)c3)C2)no1 (stereo unspecified),-6.257,–
CN(C)C(=O)CCNC(=O)Nc1sc2ccccc2c1Cl,–,44.04% and 58.57% and 53.39%
CCOc1ccc(CC(=O)N2CCCC(n3nc(C)nc3C)C2)cc1 (stereo unspecified),-2.342,–
c1cnc(-c2nc(CN3CCN(CC4CC4)CC3)cs2)nc1,–,84.72% and 73.85% and 60.32%
O=C(CCCc1nnc(-c2ccccc2)o1)N1CCN(C2CC2)CC1,16.07,–
CN(C)S(=O)(=O)NCC1CCN(Cc2ccccc2F)CC1,–,-11.15% and -13.88%
CN(C)c1nc2c(c(N3CCc4ccccc4C3)n1)CCNC2,6.667,–
CC(C)CC(=O)N1CCC(Nc2nc(O)cc(-c3ccsc3)n2)CC1,14.33,–
Cn1cc(CCNC(=O)CCc2ccc3c(c2)OCO3)cn1,0.08354,–
Cn1c(C2CC2)nc2c1CCN(Cc1nc(-c3ccsc3)no1)C2,–,19.95% and 27.05% and 21.39%
Cc1nccn1C1CCCN(C(=O)c2sccc2-n2cnnn2)C1 (stereo unspecified),-0.2931,–
Cc1cc(C)n(CC2CCCN2CC(=O)NC2CCOCC2)n1 (stereo unspecified),-10.14,–
CC(=O)N1CCN(Cc2coc(-c3cccc(F)c3)n2)CC1,–,-29.73% and -43.84% and -27.15%
CC(C)(O)CN1CCN(C(=O)COCc2ccccc2Cl)CC1,–,71.26% and 47.5% and 53.2%

Structure (SMILES),Percent Effect [%],Percent Effect (10 mM as filed; unlikely as a test dose)
CCCOc1cccc(OCc2ccon2)c1,-14.79,–
Cc1nc(-c2nc(C(=O)NC3CC3)c3ccccn23)cn1C(C)C,–,58.89% and 55% and 41.86%
C1CCCN(CC2CCCN(Cc3noc(C4CC4)n3)C2)CC1 (stereo unspecified),3.026,–
CCn1c(N)nc2cc(C(=O)NCc3ccccc3Cl)cnc21,–,-6% and 9.799% and 1.435%
Cc1nn(CC(C)C)c(N(C)C)c1CNCc1ccc2c(c1)OCO2,-0.9874,–
CN(C)C(=O)CN1CCC2(CCN(S(C)(=O)=O)CC2)C1=O,9.72,–
Cc1ccc(NS(=O)(=O)c2cc3c(c(C(=O)O)c2)OCCO3)cc1F,6.057,–
Cc1ccc(Nc2nccc(C3CCN(CC(N)=O)C3)n2)nc1 (stereo unspecified),–,101.9% and 103.5% and 87.92%
Cn1ncc2c1CCCC2NCc1cccnc1 (stereo unspecified),6.267,–
COc1ccc(NC(=O)NC(C)c2nc[nH]n2)cc1 (stereo unspecified),–,-24.45% and -7.709% and -11.14%
Nc1ncc(-c2ccc(Cl)cc2)c(C2CCCNC2)n1 (stereo unspecified),17.56,–
NC(=O)C1CN(c2ccc3cc(Br)ccc3n2)CCO1 (stereo unspecified),–,80.55% and 85.86%
Cc1ccc(Nc2nccc(C3CCN(C(=O)CO)C3)n2)nc1 (stereo unspecified),–,-6.369% and -30.39% and -30.26%
COCc1noc(-c2ccc(N3CCCC3c3ccc(F)cc3)nc2)n1 (stereo unspecified),-8.49,–
COCCOc1ncccc1NCc1nc2ccccc2n1C,–,12.39% and -0.3581% and 11.74%
Cc1ccc(S(=O)(=O)NC(=O)c2c(C)noc2C(C)C)cc1C,-15.45,–
Cc1cnn(CC2CCCN2C(=O)c2cc3ccccc3c(=O)[nH]2)c1 (stereo unspecified),2.755,–
Cc1nn(C)cc1-c1cncn1CCc1ccc2c(c1)OCCO2.Cl,–,35.23% and 54.6% and 46.78%
Cc1cc(C2CCN(C(=O)c3cnn(C)c3)CC2)ccn1,2.879,–
